SMILES strings stand for the structures. The source made the active and inactive calls.

Test [1] can be described thus: optical density shifts of acrAB sulA E. coli – strain DRC41, OD650, 48 h, E. coli filamentation inducer project, primary screen (AID 1152).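 Note: E. coli MC1000 strain DRC41 lacking acrAB efflux pump and sulA.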 To be noted: higher = more signal, called active from +8 up or from −8 down.
Test [2] in a line: probe aLefty1 binding on compound microarray – biochemical, small-molecule microarray, 635/667 nm fluorescence, primary screen (AID 1153).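 Note: score merges spot fluorescence with signal-to-noise ratio from the scanned slide images.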 The settings on record: higher = more signal.
Test [3] in a line: plasmodial surface anion channel blockers, osmotic lysis – cell-based, P. falciparum Indochina, OD700, 1 h, primary screen (AID 1154). To be noted: P. falciparum Indochina infected RBC osmotic lysis, higher = more signal, called active from +8 up or from −8 down.
Test [4] in a line: plasmodial surface anion channel blockers, osmotic lysis – cell-based, P. falciparum Indochina, OD700, 2 h, primary screen (AID 1155).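 Note: lysis reports solute entry through the parasite surface anion channel PSAC.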 The settings on record: P. falciparum Indochina infected erythrocytes, higher = more signal, called active from +8 up or from −8 down.
Test [5] can be described thus: changes in parasitized red cell lysis, either direction – P. falciparum Indochina, OD700, 3 h, PSAC antagonist project, primary screen (AID 1156). To be noted: P. falciparum-infected erythrocytes, osmotic lysis, higher = more signal, called active from +8 up or from −8 down.
A short description of test [6]: plasmodial surface anion channel blockers, osmotic lysis – cell-based, P. falciparum Indochina, OD700, 18 h, primary screen (AID 1157). The settings on record: P. falciparum Indochina infected erythrocytes, osmotic lysis OD700, 18 h; higher = more signal, called active from +8 up or from −8 down.
A short description of test [7]: S6 kinase pathway phospho-S6 level changes – cell-based, A549, cytoblot, luminescence, serum-stimulated, primary screen (AID 1158).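 Note: serum-stimulated A549 lung adenocarcinoma cells; signal is phosphorylated S6 detected by cytoblot immunostaining with HRP secondary.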 To be noted: 5 h, higher = more signal.
Test [8] has as its target NADPH oxidase 2 (Homo sapiens) (UniProt P04839). The test can be described thus: compounds shifting NOX2 Amplex Red fluorescence – cell-based, HEK293-NOX2, PMA-stimulated, NOX inhibitor project, primary screen (AID 1159). Note: test concentration not given here. To be noted: 45 min, higher = more signal, called active from +8 up or from −8 down.
Test [9] deals with NADPH oxidase 4 (Homo sapiens) (UniProt Q9NPH5). Briefly: compounds shifting NOX4 Amplex Red fluorescence – cell-based, HEK293-NOX4, tetracycline-induced, NOX inhibitor project, primary screen (AID 1160). The settings on record: HEK293-NOX4, Amplex Red H2O2 fluorescence, 45 min; higher = more signal, called active from +8 up or from −8 down.
Sequence of NADPH oxidase 4 (Homo sapiens) (Q9NPH5 whole entry, looked up): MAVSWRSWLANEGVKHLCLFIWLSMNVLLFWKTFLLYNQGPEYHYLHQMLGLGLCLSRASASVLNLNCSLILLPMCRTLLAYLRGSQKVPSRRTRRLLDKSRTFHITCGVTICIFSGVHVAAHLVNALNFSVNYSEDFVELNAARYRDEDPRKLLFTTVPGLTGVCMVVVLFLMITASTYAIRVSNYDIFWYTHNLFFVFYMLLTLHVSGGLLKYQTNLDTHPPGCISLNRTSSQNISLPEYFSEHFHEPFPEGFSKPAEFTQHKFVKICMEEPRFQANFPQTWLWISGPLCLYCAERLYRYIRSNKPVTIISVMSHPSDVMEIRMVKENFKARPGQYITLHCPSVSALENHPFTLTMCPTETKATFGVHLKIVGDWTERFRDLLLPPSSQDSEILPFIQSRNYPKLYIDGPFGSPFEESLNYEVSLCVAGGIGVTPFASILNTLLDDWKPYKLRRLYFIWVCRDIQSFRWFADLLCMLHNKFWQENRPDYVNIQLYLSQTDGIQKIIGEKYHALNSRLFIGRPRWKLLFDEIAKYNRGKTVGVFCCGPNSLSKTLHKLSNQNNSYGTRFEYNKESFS
Test [10] deals with NADPH oxidase 5 (Homo sapiens) (UniProt Q96PH1). Briefly: compounds shifting NOX5 Amplex Red fluorescence – cell-based, HEK293-NOX5, NOX inhibitor project, primary screen (AID 1161). The settings on record: HEK293-NOX5, ionomycin, 45 min, higher = more signal.
Sequence of NADPH oxidase 5 (Homo sapiens) (Q96PH1 whole entry, looked up): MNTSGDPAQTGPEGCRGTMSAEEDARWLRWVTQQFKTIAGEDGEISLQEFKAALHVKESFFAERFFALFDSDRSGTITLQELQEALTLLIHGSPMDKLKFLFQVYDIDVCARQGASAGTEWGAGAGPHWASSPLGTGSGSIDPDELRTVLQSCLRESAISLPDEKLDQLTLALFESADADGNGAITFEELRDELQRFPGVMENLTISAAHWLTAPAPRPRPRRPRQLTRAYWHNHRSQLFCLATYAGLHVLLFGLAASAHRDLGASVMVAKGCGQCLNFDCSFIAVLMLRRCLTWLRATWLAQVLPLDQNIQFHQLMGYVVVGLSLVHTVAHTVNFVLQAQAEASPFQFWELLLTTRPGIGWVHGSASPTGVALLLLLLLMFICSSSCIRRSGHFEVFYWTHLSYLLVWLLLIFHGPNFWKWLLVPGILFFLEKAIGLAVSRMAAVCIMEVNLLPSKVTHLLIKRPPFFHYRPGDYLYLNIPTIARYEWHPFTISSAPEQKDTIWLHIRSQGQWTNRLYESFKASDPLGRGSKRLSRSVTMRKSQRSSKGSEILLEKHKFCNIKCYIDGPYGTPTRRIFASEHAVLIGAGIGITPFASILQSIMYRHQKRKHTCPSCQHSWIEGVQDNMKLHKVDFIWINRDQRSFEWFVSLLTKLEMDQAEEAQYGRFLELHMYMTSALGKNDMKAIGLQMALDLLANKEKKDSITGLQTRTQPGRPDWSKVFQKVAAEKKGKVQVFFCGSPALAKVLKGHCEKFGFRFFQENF
A short description of test [11]: compound effects on lung adenocarcinoma cell viability – A549, calcein-AM fluorescence, 48 h, basal, profiling panel (AID 1162). Note: test concentration not given here. The settings on record: higher = more signal.
A short description of test [12]: compound effects on differentiated 3T3-L1 adipocyte viability – cell-based, 3T3-L1 adipocytes, calcein-AM fluorescence, 48 h, basal, profiling panel (AID 1163). Note: test concentration not given here. To be noted: 3T3-L1 adipocytes viability, higher = more signal.
The nature of test [13]: compound effects on hepatocellular carcinoma cell viability – HepG2, calcein-AM fluorescence, 48 h, basal, profiling panel (AID 1164). Note: test concentration not given here. To be noted: higher = more signal.
Test [14] can be described thus: compound effects on multiple myeloma cell viability – MM1S, calcein-AM fluorescence, 48 h, basal, profiling panel (AID 1165).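 Note: viability of MM1S multiple myeloma cells under basal unstimulated conditions; test concentration not given here.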 To be noted: higher = more signal.
Test [15] can be described thus: calcein-AM signal in unstimulated myeloma cells – cell-based, calcein-AM fluorescence, 48 h, PK04 Diversity Set, profiling panel (AID 1166).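 Note: cells grown under basal conditions without added stimulus; test concentration not given here.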 To be noted: RPMI8226 myeloma viability, higher = more signal.
The nature of test [16]: JC-1 mitochondrial signal, unstimulated HepG2 cells – cell-based, JC-1 fluorescence, 24 h, 100 nL compound, profiling panel (AID 1167). Note: test concentration not given here. The settings on record: HepG2 mitochondrial potential, higher = more signal.
Test [17] can be described thus: JC-1 mitochondrial signal, unstimulated adipocytes – cell-based, JC-1 fluorescence, 3T3-L1 adipocytes, 24 h, 100 nL compound, profiling panel (AID 1168). Note: test concentration not given here. To be noted: JC-1 mitochondrial fluorescence, higher = more signal, called active from +8 up or from −8 down.
Test [18] in a line: JC-1 mitochondrial signal, unstimulated myeloma cells – cell-based, JC-1 fluorescence, RPMI8226, 24 h, 100 nL compound, profiling panel (AID 1169). Note: test concentration not given here. The settings on record: JC-1 mitochondrial potential fluorescence, higher = more signal.
Test [19] is described as follows: JC-1 mitochondrial signal, unstimulated MM1S myeloma – cell-based, JC-1 fluorescence, 24 h, 100 nL compound, profiling panel (AID 1170). Note: test concentration not given here. To be noted: MM1S mitochondrial potential, higher = more signal.
Test [20] is described as follows: resazurin metabolic signal in A549 cells – cell-based, resazurin fluorescence, 24 h, PK04 Diversity Set, profiling panel (AID 1171). Note: test concentration not given here. To be noted: A549 viability, higher = more signal, called active from +8 up or from −8 down.

Sequence of NADPH oxidase 2 (Homo sapiens) (P04839 whole entry, looked up): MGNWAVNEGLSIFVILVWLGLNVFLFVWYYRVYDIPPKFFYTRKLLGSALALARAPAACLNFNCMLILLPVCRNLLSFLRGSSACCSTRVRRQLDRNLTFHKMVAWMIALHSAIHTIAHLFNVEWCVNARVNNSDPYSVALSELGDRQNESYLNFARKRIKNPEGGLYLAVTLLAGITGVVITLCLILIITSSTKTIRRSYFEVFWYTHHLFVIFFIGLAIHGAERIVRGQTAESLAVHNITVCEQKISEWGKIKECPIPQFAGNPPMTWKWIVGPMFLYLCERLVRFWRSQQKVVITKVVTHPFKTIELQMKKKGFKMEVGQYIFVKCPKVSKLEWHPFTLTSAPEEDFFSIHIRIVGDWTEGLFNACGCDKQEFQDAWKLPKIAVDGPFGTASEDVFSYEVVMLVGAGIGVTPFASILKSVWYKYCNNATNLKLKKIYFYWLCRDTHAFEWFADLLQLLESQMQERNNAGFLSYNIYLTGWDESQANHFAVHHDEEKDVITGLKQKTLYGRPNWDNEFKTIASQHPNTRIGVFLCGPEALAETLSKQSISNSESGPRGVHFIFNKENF

With `COC(=O)[C@H](C)NC(=O)CCC1CC(OC(=O)NCc2ccc3c(c2)OCO3)CC2(CCCC(COC(=O)NCc3cccc(C(F)(F)F)c3)O2)O1` (stereo not given in full), the z-score in [1] is -0.39 (inactive); in [3], 0.598 (inactive); in test [4], -0.529 (inactive); in test [5] it was 0.262 (inactive); in test [6], -0.239 (inactive); in test [7] it was 0.0036. Also, the z-score in test [8] is 1.5 (inactive); in test [9], 0.971 (inactive); in test [10], 1.15; in [11], -0.828; in test [12], -0.0811; in test [13], -1.55. In addition, the z-score in [14] is -2.05; in [15], 0.442; in [16], -1.44; in test [17], -0.123 (inactive); in test [18], 0.619; in test [19] it was -0.213. The z-score in [20] was 0.0249 (inactive). In addition, the composite z-score in test [2] is -0.045.
Take `CON=C(C)CCC(=O)OC[C@H]1O[C@H](c2ccccc2)C=C[C@@H]1Oc1ccc(OC)cc1`: the z-score in test [1] is -2.31 (inactive); in test [3], 5.54 (inactive); in test [4] it was 1.17 (inactive); in test [5], 12.7 (active); in test [6] it was 0.49 (inactive); in [7] it was -0.312. Moreover, the z-score was -2.7 (inactive) in test [8]; -0.458 (inactive) in test [9]; -4.44 in test [10]; -0.208 in test [11]; -0.119 in test [12]; -0.646 in test [13]. The z-score was -1.32 in test [14]; -0.0394 in test [15]; -1.05 in [16]; 0.0208 (inactive) in test [17]; 0.00696 in test [18]; -0.0885 in [19]. For the same compound, the z-score in [20] is 0.525 (inactive). The compound also displayed a composite z-score in test [2] of -0.196.
Turning to `COC(=O)[C@H]1O[C@@H](c2c(OC)c(OC)c(C)c(OC)c2OC)[C@H](C)[C@@H](O)[C@H]1C`, the z-score was 0.855 (inactive) in test [1]; 0.516 (inactive) in test [3]; 0.183 (inactive) in [4]; 0.92 (inactive) in [5]; 0.587 (inactive) in [6]; 0.817 in test [7]. Also, the z-score is 0.933 (inactive) in [8]; 0.792 (inactive) in test [9]; 0.194 in [10]; 1.2 in test [11]; -0.302 in test [12]; 0.825 in test [13]. The z-score in test [14] was 1; in [15] it was 1.36; in test [16], 0.438; in test [17], 0.61 (inactive); in [18] it was -0.398; in test [19], -0.848. In test [20], the z-score was -1.27 (inactive). The same compound displayed a composite z-score in [2] of -0.0505.
On to `O=C(C=Cc1ccc2c(c1)OCO2)c1ccc(F)cc1`, for which the z-score in test [1] is -0.394 (inactive); in test [3], 20.7 (active); in test [4] it was 3.22 (inactive); in [5] it was -0.0309 (inactive); in test [6], 0.47 (inactive); in test [7] it was -0.41. Further, the z-score in test [8] is 1.75 (inactive); in test [9], -2 (inactive); in test [10], -1.56; in test [11], -0.182; in [12], 0.867; in test [13], -0.358. The z-score was -3.26 in test [14]; -3.41 in [15]; -0.698 in test [16]; -0.211 (inactive) in [17]; -0.811 in test [18]; -0.286 in test [19]. In addition, the z-score in test [20] is 0.275 (inactive). For the same compound, in test [2], the composite z-score was determined as 0.0685.
Turning to `Cc1ccc(S(=O)(=O)N[C@H]2COC(=O)CC=C[C@@H](C)COC(=O)CC=C[C@@H]2C)cc1`, the z-score is 0.142 (inactive) in test [1]; 0.866 (inactive) in [3]; -0.162 (inactive) in [4]; -0.424 (inactive) in test [5]; -0.014 (inactive) in [6]; -0.41 in test [7]. In addition, the z-score in test [8] was 0.225 (inactive); in test [9], 0.684 (inactive); in test [10] it was 0.238; in test [11] it was 0.409; in test [12] it was -0.203; in [13] it was 0.0995. The z-score was 0.0438 in test [14]; 0.219 in test [15]; 0.247 in test [16]; -0.393 (inactive) in [17]; -0.0798 in test [18]; -0.197 in [19]. Besides, the z-score in test [20] was 0.258 (inactive). This compound also had a composite z-score in [2] of -0.296.
With `O=C1[C@H]2[C@H]3[C@H](O)[C@H](O)CC(=NO[C@@H]4O[C@H](CO)[C@@H](O)[C@H](O)[C@H]4O)[C@H]3CC[C@H]2C(=O)N1c1cccc(Oc2ccccc2)c1`, the z-score is -0.024 (inactive) in [1]; 0.257 (inactive) in test [3]; 0.452 (inactive) in test [4]; 0.253 (inactive) in test [5]; 0.207 (inactive) in test [6]; -0.576 in test [7]. The z-score in test [8] was 0.7 (inactive); in test [9], 0.325 (inactive); in test [10], -0.54; in test [11], -0.0287; in test [12], -0.171; in test [13], -0.733. Also, the z-score in [14] is 0.411; in test [15], -0.782; in test [16], 0.629; in test [17], -0.235 (inactive); in test [18] it was 0.142; in test [19], -0.827. In test [20], the z-score is 1.08 (inactive). Further, the composite z-score in test [2] was -0.286.
With `CC(C)CON=C1C[C@@H](O)[C@@H](O)[C@@H]2[C@@H]3C(=O)N(C(C)(C)C)C(=O)[C@@H]3CC[C@H]12`, the z-score is 0.288 (inactive) in test [1]; 0.221 (inactive) in test [3]; -0.239 (inactive) in [4]; -0.814 (inactive) in test [5]; -0.089 (inactive) in test [6]; -0.382 in test [7]. Besides, the z-score is 1.47 (inactive) in [8]; 0.594 (inactive) in [9]; 0.325 in [10]; 0.539 in [11]; -0.519 in [12]; -0.248 in [13]. Further, the z-score in test [14] was 0.246; in [15] it was 0.0151; in [16], -0.772; in test [17], -0.697 (inactive); in test [18], -0.369; in [19], -0.465. Besides, the z-score in test [20] is -0.77 (inactive). For the same compound, the composite z-score in test [2] was -0.0162.
With `C[C@H]1CC[C@H]2C(=O)O[C@H](COc3ccc(C(C)(C)C)cc3)CN2[C@@H]1c1ccc(Br)cc1`, the z-score is -0.421 (inactive) in [1]; 0.683 (inactive) in test [3]; 0.237 (inactive) in test [4]; -0.889 (inactive) in test [5]; 0.465 (inactive) in [6]; -0.338 in test [7]. The z-score was 0.215 (inactive) in [8]; 0.644 (inactive) in [9]; 0.974 in test [10]; 0.354 in test [11]; 0.356 in [12]; 0.573 in test [13]. Besides, the z-score is 0.0772 in test [14]; -2.09 in [15]; -0.568 in [16]; -0.372 (inactive) in test [17]; -0.841 in test [18]; 1.33 in test [19]. In [20], the z-score is 0.636 (inactive). The compound further showed a composite z-score in test [2] of -0.412.
Consider `O=C1[C@H]2[C@H]3[C@H](O)[C@H](O)CC(=NOC[C@@H](O)COCc4ccco4)[C@H]3CC[C@H]2C(=O)N1Cc1ccccc1`, for which the z-score in test [1] was 0.0413 (inactive); in [3], 0.376 (inactive); in [4], -0.599 (inactive); in [5], -0.409 (inactive); in [6], -1.53 (inactive); in [7], 1.43. Also, the z-score in test [8] was -0.0116 (inactive); in test [9] it was 0.967 (inactive); in test [10], 0.0182; in test [11], 0.172; in test [12] it was 0.194; in [13], -1.46. The z-score in test [14] was 0.455; in test [15] it was -2.06; in test [16] it was 0.176; in test [17] it was -0.161 (inactive); in test [18], 0.714; in [19] it was -0.441. In addition, the z-score in test [20] is 0.968 (inactive). In test [2], the composite z-score was -0.154.

The values are drawn from PubChem BioAssay.
